# Several values for one entry are separate records, joined by “and”; a condition that tells them apart may be missing. Equal values may be shown once. Read-outs that look alike come from different tables or passages of the source.
# How the values were obtained:
# PDGFRB = conditions: concentration: 1 μM, replicates: in singlicate, n = 1
# PDPK1 = conditions: concentration: 1 μM, replicates: in singlicate, n = 1
# PFTAIRE2 = conditions: concentration: 1 μM, replicates: in singlicate, n = 1
# PFTK1 = system: T1, PFTK1; conditions: concentration: 1 μM, replicates: in singlicate, n = 1
# T1 construct: gene CDK14
# PHKG1 = conditions: concentration: 1 μM, replicates: in singlicate; n = 1
# PHKG2 = conditions: concentration: 1 μM, replicates: in singlicate, n = 1
# PIK3C2B = conditions: concentration: 1 μM, replicates: in singlicate, n = 1
# PIK3C2G = conditions: concentration: 1 μM, replicates: in singlicate, n = 1
# PIK3CA = conditions: concentration: 1 μM, replicates: in singlicate; n = 1
# PIK3CB = conditions: concentration: 1 μM, replicates: in singlicate, n = 1
# PIK3CD = conditions: concentration: 1 μM, replicates: in singlicate, n = 1
# PIK3CG = conditions: concentration: 1 μM, replicates: in singlicate, n = 1
# PIK4CB = system: T2, PIK4CB; conditions: concentration: 1 μM, replicates: in singlicate, n = 1
# T2 construct: gene PI4KB
# PIKFYVE = conditions: concentration: 1 μM, replicates: in singlicate, n = 1
# PIM1 = conditions: concentration: 1 μM, replicates: in singlicate, n = 1
# PIM2 = conditions: concentration: 1 μM, replicates: in singlicate, n = 1
# PIM3 = conditions: concentration: 1 μM, replicates: in singlicate; n = 1
# PIP5K1A = conditions: concentration: 1 μM, replicates: in singlicate; n = 1
# PIP5K1C = conditions: concentration: 1 μM, replicates: in singlicate, n = 1
# PIP5K2B = conditions: concentration: 1 μM, replicates: in singlicate; n = 1
# 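Also: KINOMEscan kinase panel screen.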
structure (smiles),measurement,setting,value
Oc1ccc2ncnc(Nc3ccc(OCc4ccccc4)cc3)c2c1 [GI262866],%Inh,PDGFRB,21%
same,%Inh,PDPK1,0%
same,%Inh,PFTAIRE2,13%
same,%Inh,PFTK1,29%
same,%Inh,PHKG1,0%
same,%Inh,PHKG2,0%
same,%Inh,PIK3C2B,0%
same,%Inh,PIK3C2G,0%
same,%Inh,PIK3CA,0%
same,%Inh,PIK3CB,0%
same,%Inh,PIK3CD,5%
same,%Inh,PIK3CG,0%
same,%Inh,PIK4CB,1%
same,%Inh,PIKFYVE,0%
same,%Inh,PIM1,0%
same,%Inh,PIM2,0%
same,%Inh,PIM3,33%
same,%Inh,PIP5K1A,0%
same,%Inh,PIP5K1C,19%
same,%Inh,PIP5K2B,19%
CS(=O)(=O)CCNCc1ccc(-c2ccc3ncnc(Nc4ccc(OCc5ccccc5)c(Cl)c4)c3c2)o1.Cl [GW574783],%Inh,PDGFRB,14%
same,%Inh,PDPK1,17%
same,%Inh,PFTAIRE2,0%
same,%Inh,PFTK1,0%
same,%Inh,PHKG1,13%
same,%Inh,PHKG2,0%
same,%Inh,PIK3C2B,38%
same,%Inh,PIK3C2G,0%
same,%Inh,PIK3CA,0%
same,%Inh,PIK3CB,0%
same,%Inh,PIK3CD,0%
same,%Inh,PIK3CG,0%
same,%Inh,PIK4CB,8%
same,%Inh,PIKFYVE,23%
same,%Inh,PIM1,0%
same,%Inh,PIM2,5%
same,%Inh,PIM3,0%
same,%Inh,PIP5K1A,32%
same,%Inh,PIP5K1C,62%
same,%Inh,PIP5K2B,0%
COc1ccc(-c2nc3n(c2-c2ccncc2)CCC3)cc1 [SKF-104493],%Inh,PDGFRB; 1 µM,5% and 23%
same,%Inh,PDPK1; 1 µM,21% and 0%
same,%Inh,PFTAIRE2; 1 µM,29% and 9%
same,%Inh,PFTK1; 1 µM,0% and 34%
same,%Inh,PHKG1,0%
same,%Inh,PHKG2; 1 µM,0% and 20%
same,%Inh,PIK3C2B; 1 µM,13% and 0%
same,%Inh,PIK3C2G; 1 µM,19% and 0%
same,%Inh,PIK3CA,0%
same,%Inh,PIK3CB; 1 µM,19% and 0%
same,%Inh,PIK3CD; 1 µM,5% and 25%
same,%Inh,PIK3CG; 1 µM,11% and 1%
same,%Inh,PIK4CB; 1 µM,0% and 10%
same,%Inh,PIKFYVE; 1 µM,11% and 0%
same,%Inh,PIM1; 1 µM,0% and 50%
same,%Inh,PIM2; 1 µM,2% and 0%
same,%Inh,PIM3,0%
same,%Inh,PIP5K1A,27%
same,%Inh,PIP5K1C; 1 µM,25% and 5%
same,%Inh,PIP5K2B,0%
FC(F)(F)c1ccc(-c2nn3ncccc3c2-c2ccnc(Nc3cccc(C(F)(F)F)c3)n2)cc1 [GW828205],%Inh,PDGFRB,9%
same,%Inh,PDPK1,0%
same,%Inh,PFTAIRE2,0%
same,%Inh,PFTK1,48%
same,%Inh,PHKG1,9%
same,%Inh,PHKG2,0%
same,%Inh,PIK3C2B,0%
same,%Inh,PIK3C2G,0%
same,%Inh,PIK3CA,0%
same,%Inh,PIK3CB,0%
same,%Inh,PIK3CD,0%
same,%Inh,PIK3CG,0%
same,%Inh,PIK4CB,0%
same,%Inh,PIKFYVE,0%
same,%Inh,PIM1,12%
same,%Inh,PIM2,17%
same,%Inh,PIM3,32%
same,%Inh,PIP5K1A,53%
same,%Inh,PIP5K1C,0%
same,%Inh,PIP5K2B,0%
O=C(NCCCN1CCCC1=O)c1cnc(NCc2cc(Cl)ccc2Cl)nc1NC1CCNCC1,%Inh,PDGFRB,0%
same,%Inh,PDPK1,7%
same,%Inh,PFTAIRE2,0%
same,%Inh,PFTK1,7%
same,%Inh,PHKG1,0%
same,%Inh,PHKG2,1%
same,%Inh,PIK3C2B,0%
same,%Inh,PIK3C2G,0%
same,%Inh,PIK3CA,0%
same,%Inh,PIK3CB,0%
same,%Inh,PIK3CD,0%
same,%Inh,PIK3CG,7%
same,%Inh,PIK4CB,0%
same,%Inh,PIKFYVE,30%
same,%Inh,PIM1,0%
same,%Inh,PIM2,0%
same,%Inh,PIM3,4%
same,%Inh,PIP5K1A,0%
same,%Inh,PIP5K1C,12%
same,%Inh,PIP5K2B,0%
O=c1cc(N2CCOCC2)nc2n(Cc3cccc(Cl)c3)ccn12 [GSK2296823],%Inh,PDGFRB,15%
same,%Inh,PDPK1,0%
same,%Inh,PFTAIRE2,14%
same,%Inh,PFTK1,18%
same,%Inh,PHKG1,0%
same,%Inh,PHKG2,0%
same,%Inh,PIK3C2B,6%
same,%Inh,PIK3C2G,0%
same,%Inh,PIK3CA,0%
same,%Inh,PIK3CB,98.5%
same,%Inh,PIK3CD,68%
same,%Inh,PIK3CG,0%
same,%Inh,PIK4CB,2%
same,%Inh,PIKFYVE,0%
same,%Inh,PIM1,0%
same,%Inh,PIM2,0%
same,%Inh,PIM3,0%
same,%Inh,PIP5K1A,0%
same,%Inh,PIP5K1C,8%
same,%Inh,PIP5K2B,11%
Cc1cccc(-c2nc(Nc3ccc4[nH]nnc4c3)c3ccccc3n2)n1 [GW867587],%Inh,PDGFRB,0%
same,%Inh,PDPK1,0%
same,%Inh,PFTAIRE2,0%
same,%Inh,PFTK1,0%
same,%Inh,PHKG1,0%
same,%Inh,PHKG2,0%
same,%Inh,PIK3C2B,0%
same,%Inh,PIK3C2G,0%
same,%Inh,PIK3CA,0%
same,%Inh,PIK3CB,0%
same,%Inh,PIK3CD,0%
same,%Inh,PIK3CG,0%
same,%Inh,PIK4CB,0%
same,%Inh,PIKFYVE,13%
same,%Inh,PIM1,17%
same,%Inh,PIM2,0%
same,%Inh,PIM3,2%
same,%Inh,PIP5K1A,27%
same,%Inh,PIP5K1C,0%
same,%Inh,PIP5K2B,0%
CC(C)N1CCC(n2cnc(-c3ccc(F)cc3)c2-c2ccnc(N)n2)CC1 [SB-223132],%Inh,PDGFRB,0%
same,%Inh,PDPK1,5%
same,%Inh,PFTAIRE2,0%
same,%Inh,PFTK1,2%
same,%Inh,PHKG1,28%
same,%Inh,PHKG2,0%
same,%Inh,PIK3C2B,0%
same,%Inh,PIK3C2G,0%
same,%Inh,PIK3CA,0%
same,%Inh,PIK3CB,0%
same,%Inh,PIK3CD,0%
same,%Inh,PIK3CG,7%
same,%Inh,PIK4CB,0%
same,%Inh,PIKFYVE,10%
same,%Inh,PIM1,29%
same,%Inh,PIM2,22%
same,%Inh,PIM3,10%
same,%Inh,PIP5K1A,54%
same,%Inh,PIP5K1C,49%
same,%Inh,PIP5K2B,0%
Nc1nc(-c2ccccn2)c(-c2ccnc3ccccc23)s1 [GW548057],%Inh,PDGFRB,23%
same,%Inh,PDPK1,0%
same,%Inh,PFTAIRE2,9%
same,%Inh,PFTK1,29%
same,%Inh,PHKG1,0%
same,%Inh,PHKG2,6%
same,%Inh,PIK3C2B,0%
same,%Inh,PIK3C2G,0%
same,%Inh,PIK3CA,7%
same,%Inh,PIK3CB,14%
same,%Inh,PIK3CD,0%
same,%Inh,PIK3CG,10%
same,%Inh,PIK4CB,0%
same,%Inh,PIKFYVE,33%
same,%Inh,PIM1,0%
same,%Inh,PIM2,0%
same,%Inh,PIM3,0%
same,%Inh,PIP5K1A,54%
same,%Inh,PIP5K1C,87%
same,%Inh,PIP5K2B,14%
Nc1nc(-c2ccc3c(N)n[nH]c3c2)cc(N2CCC[C@@H](C(=O)Nc3ccccc3)C2)n1.O=C(O)C(F)(F)F.O=C(O)C(F)(F)F [GSK2288359],%Inh,PDGFRB,31%
same,%Inh,PFTAIRE2,18%
same,%Inh,PFTK1,16%
same,%Inh,PHKG1,0%
same,%Inh,PHKG2,2%
same,%Inh,PIK3C2B,1%
same,%Inh,PIK3C2G,42%
same,%Inh,PIK3CA,4%
same,%Inh,PIK3CB,0%
same,%Inh,PIK3CD,31%
same,%Inh,PIK3CG,13%
same,%Inh,PIK4CB,6%
same,%Inh,PIKFYVE,4%
same,%Inh,PIM1,20%
same,%Inh,PIM2,0%
same,%Inh,PIM3,5%
same,%Inh,PIP5K1A,0%
same,%Inh,PIP5K1C,30%
same,%Inh,PIP5K2B,8%
c1ccc(-c2ccc3c(-c4ccnc(Nc5ccc6c(c5)OCCO6)n4)cnn3n2)cc1 [GW818941],%Inh,PDGFRB,4%
same,%Inh,PDPK1,17%
same,%Inh,PFTAIRE2,5%
same,%Inh,PFTK1,19%
same,%Inh,PHKG1,0%
same,%Inh,PHKG2,0%
same,%Inh,PIK3C2B,0%
same,%Inh,PIK3C2G,11%
same,%Inh,PIK3CA,0%
same,%Inh,PIK3CB,0%
same,%Inh,PIK3CD,0%
same,%Inh,PIK3CG,0%
same,%Inh,PIK4CB,0%
same,%Inh,PIKFYVE,0%
same,%Inh,PIM1,9%
same,%Inh,PIM2,0%
same,%Inh,PIM3,17%
same,%Inh,PIP5K1A,0%
same,%Inh,PIP5K1C,0%
same,%Inh,PIP5K2B,1%
